Data taken from PubChem BioAssay (Tox21).
Results filed as inconclusive are left out. Calls of active or inactive are those of the source. Unless noted, the call rests on the fitted dose curve; in most records, active means well fitted curve in the direction sought with a large enough effect in the repeat runs; inconclusive means weak or mixed curves; inactive means no such curve, though single readings can be large; an effect the other way counts as inactive or inconclusive.

How the values were obtained:
[1] = qHTS assay to identify small molecule antagonists of the retinoid acid receptor (RAR) signaling pathway - cell viability counter screen (AID 1159551); further: nearly all actives have a fitted effect of over 35% in size
Summary of the method: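 Measured by luminescent ATP detection, viability reflects C3RL4 cells treated 6 h at 37 C with test chemicals in the presence of 1 uM (final) retinol.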

[2] = qHTS assay to identify small molecule antagonists of the retinoic acid receptor (RAR) signaling pathway (AID 1159552; further: nearly all actives have a fitted effect of over 50% in size; further: potency means the concentration at half of the fitted maximal effect)
Summary of the method: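 Luminescence from a RARE luciferase reporter in C3RL4 cells served as read-out. Cells received compounds together with 1 uM final retinol and incubated 6 hr at 37 C before detection reagent was added for 30 min at room temperature.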

[3] = qHTS assay to identify small molecule agonists of the retinoic acid receptor (RAR) signaling pathway (AID 1159553)
Summary of the method: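 6 hr compound exposure (DMSO vehicle) of overnight-plated C3RL4 RARE-luc cells at 37 C; luminescence quantified after 30 min RT with luciferase reagent.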

[4] = qHTS assay to identify small molecule antagonists of the estrogen related receptor (ERR) signaling pathway from Tox21 library - cell viability counter screen (AID 1224834); further: nearly all actives have a fitted effect of over 30% in size; further: potency means the concentration at half of the fitted maximal effect
Summary of the method: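 Seeded ERR cells were rested 6 h at 37 C/5% CO2 before compounds, positive and negative controls or DMSO were added. Incubation continued for 17.5 h, and viability was then quantified by CellTiter-Fluor fluorescence.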

[5] = target: Luciferin 4-monooxygenase (Photinus pyralis) (UniProt P08659); experiment: qHTS assay to identify small molecule inhibitors of firefly luciferase (AID 1224835); further: nearly all actives have a fitted effect of over 25% in size; further: potency means the concentration at half of the fitted maximal effect
Summary of the method: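 Quantitative HTS format; KM concentrations of both substrates. Purified P. pyralis FLuc activity quantified from luminescence images.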

[6] = qHTS assay to identify small molecule agonists of the constitutive androstane receptor (CAR) signaling pathway - cell viability counter screen (AID 1224836); further: series mostly up to about 92 µM; nearly all actives have a fitted effect of over 45% in size
Summary of the method: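 Viability read-out: CellTiter-Fluor fluorescence after 23 h compound exposure at 37 C/5% CO2 in double-stable HepG2-CYP2B6-hCAR cells, with PK11195 present at 0.75 uM final; compounds tested in 15-point titration.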

[7] = qHTS assay to identify small molecule antagonists of the estrogen related receptor signaling pathway with the pleiotropic PPARgamma coactivator (PGC) from Tox21 10K library (AID 1224841; call rule not given here; further: series mostly up to about 92 µM; actives are mostly falling curves and most rising ones were filed inactive; nearly all actives have a fitted effect of over 50% in size)
Summary of the method: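 Test chemicals dissolved in DMSO were applied to pre-incubated (6 h) PGC/ERR cells at 2,000 cells/well for an 18 h, 37 C treatment; reporter luminescence was then read using One-Glo.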

[8] = target: Thyrotropin receptor (Homo sapiens) (UniProt P16473); experiment: qHTS assay to identify small molecule agonists of the thyroid stimulating hormone receptor (TSHR) signaling pathway (AID 1224843; calls by dose curve; further: nearly all actives have a fitted effect of over 45% in size; further: potency means the concentration at half of the fitted maximal effect)
Summary of the method: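 Using 15 concentrations per compound in triplicate, cAMP production was monitored in TSHR-HEK293 cells after 30 min compound incubation at RT; HTRF reagents followed, with fluorescence intensity recorded after 1 h.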

[9] = qHTS assay to identify small molecule antagonists of the constitutive androstane receptor (CAR) signaling pathway - cell viability counter screen (AID 1224837); further: nearly all actives have a fitted effect of over 45% in size; further: potency means the concentration at half of the fitted maximal effect
Summary of the method: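 To flag cytotoxic false antagonists, HepG2 hCAR/CYP2B6-2.2kb cells were treated 23 hr with 15-concentration compound series and 50 nM CITCO at 37 C/5% CO2; CellTiter-Fluor fluorescence was the measured end point.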

[10] = qHTS assay to identify small molecule antagonists of the estrogen related receptor signaling pathway with the pleiotropic PPARgamma coactivator (PGC) from Tox21 10K library - cell viability counter screen (AID 1224840; active means well fitted cell-killing curve with a large enough effect in the repeat runs, not every such curve was filed as active; further: nearly all actives have a fitted effect of over 40% in size)
Summary of the method: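 Seeded PGC/ERR cells (2,000/well, 6 h, 37 C/5% CO2) get compound by pin tool; 17.5 h incubation at 37 C; CellTiter-Fluor added, 30 min, fluorescence measured.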

[11] = qHTS assay to identify small molecule agonists of the estrogen related receptor signaling pathway with the pleiotropic PPARgamma coactivator (PGC) from Tox21 10K library (AID 1224842); further: nearly all actives have a fitted effect of over 15% in size
Summary of the method: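 PGC/ERR reporter cells (NTP line) were seeded 2,000 per well, rested 6 h at 37 C/5% CO2, then pin-dosed with compounds in DMSO for 18 h at 37 C; luciferase read by One-Glo luminescence after 30 min at room temperature.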

[12] = target: Nuclear receptor subfamily 1 group I member 3 (Homo sapiens) (UniProt Q14994); experiment: qHTS assay to identify small molecule antagonists of the constitutive androstane receptor (CAR) signaling pathway (AID 1224838);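 further: HepG2 cells stably expressing hCAR with CYP2B6 luciferase reporter stimulated by CITCO; nearly all actives have a fitted effect of over 40% in size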
Summary of the method: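 Human hepatoma HepG2 cells expressing hCAR and a CYP2B6 promoter (2.2 kb) luciferase construct; compound titration (15 points) with 50 nM CITCO final, 24 h at 37 C/5% CO2; luminescence via ONE-Glo after 30 min at room temperature.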

[13] = target: Nuclear receptor subfamily 1 group I member 3 (Homo sapiens) (UniProt Q14994); experiment: qHTS assay to identify small molecule agonists of the constitutive androstane receptor (CAR) signaling pathway (AID 1224839);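 further: HepG2 cells stably carrying human CAR and a CYP2B6 luciferase reporter; series mostly up to about 92 µM; nearly all actives have a fitted effect of over 15% in size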
Summary of the method: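 Luminescence read-out (ONE-Glo, 30 min, room temperature) from double-stable HepG2-CYP2B6-hCAR cells exposed 24 h to 15-point compound series in presence of 0.75 uM PK11195 final.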

[14] = qHTS assay to identify small molecule agonists of the RXR signaling pathway - cell viability counter screen (AID 1159529); further: series mostly up to about 77 µM; nearly all actives have a fitted effect of over 50% in size
Summary of the method: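 Luminescence from CellTiter-Glo (30 min, RT) measured viability in the same wells as the beta-lactamase reporter readout. Cells: GeneBLAzer RXR-alpha HEK 293T, 2% charcoal-stripped FBS. Compound exposure 16 hr, 37 C.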

[15] = qHTS assay to identify small molecule antagonists of the estrogen related receptor (ERR) signaling pathway - cell viability counter screen (AID 1224818); further: series mostly up to about 46 µM
Summary of the method: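 Compounds dissolved in DMSO were applied to ERR cells seeded at 2,000 per well 6 h earlier. Cell viability followed 17.5 h later via 30-min CellTiter-Fluor fluorescence.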

[16] = qHTS assay to identify small molecule agonists of the estrogen related receptor (ERR) signaling pathway (AID 1224820)
Summary of the method: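 Following a 6 h settling period, 2,000 ERR cells per well receive DMSO-dissolved compounds by pin tool and incubate 18 h at 37 C; agonist activity is scored from One-Glo luminescence read 30 min post-addition.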

[17] = test system: estrogen-related receptor alpha (ERRalpha) with PGC-1alpha coactivator, human; experiment: qHTS assay to identify small molecule antagonists of the estrogen related receptor signaling pathway with the pleiotropic PPARgamma coactivator (PGC) (AID 1224821; calls by dose curve;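 further: series mostly up to about 46 µM; lower luminescence signal means antagonism of PGC/ERR signalling; nearly all actives have a fitted effect of over 50% in size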)
Summary of the method: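 Screening used NTP's PGC/ERR cells, dosed via pin tool with compound in DMSO alongside positive and negative controls. After 18 h at 37 C, One-Glo reagent sat 30 min at room temperature before luminescence detection.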

[18] = qHTS assay to identify small molecule antagonists of the estrogen related receptor signaling pathway with the pleiotropic PPARgamma coactivator (PGC) cell viability counter screen (AID 1224822; further: series mostly up to about 46 µM)
Summary of the method: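 Counter screen for cell viability: PGC/ERR cells, 6 h pre-incubation after plating, 17.5 h compound exposure at 37 C, fluorescence from CellTiter-Fluor after 30 min.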

[19] = qHTS assay to identify small molecule agonists of the estrogen related receptor signaling pathway with the pleiotropic PPARgamma coactivator (PGC) (AID 1224823)
Summary of the method: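 In this quantitative high-throughput screen, an 18 h, 37 C treatment of PGC/ERR cells with compounds in DMSO preceded a One-Glo luminescence read taken after 30 min at room temperature.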

Measured: Potency

Thyrotropin receptor (Homo sapiens), sequence (P16473 whole entry, looked up): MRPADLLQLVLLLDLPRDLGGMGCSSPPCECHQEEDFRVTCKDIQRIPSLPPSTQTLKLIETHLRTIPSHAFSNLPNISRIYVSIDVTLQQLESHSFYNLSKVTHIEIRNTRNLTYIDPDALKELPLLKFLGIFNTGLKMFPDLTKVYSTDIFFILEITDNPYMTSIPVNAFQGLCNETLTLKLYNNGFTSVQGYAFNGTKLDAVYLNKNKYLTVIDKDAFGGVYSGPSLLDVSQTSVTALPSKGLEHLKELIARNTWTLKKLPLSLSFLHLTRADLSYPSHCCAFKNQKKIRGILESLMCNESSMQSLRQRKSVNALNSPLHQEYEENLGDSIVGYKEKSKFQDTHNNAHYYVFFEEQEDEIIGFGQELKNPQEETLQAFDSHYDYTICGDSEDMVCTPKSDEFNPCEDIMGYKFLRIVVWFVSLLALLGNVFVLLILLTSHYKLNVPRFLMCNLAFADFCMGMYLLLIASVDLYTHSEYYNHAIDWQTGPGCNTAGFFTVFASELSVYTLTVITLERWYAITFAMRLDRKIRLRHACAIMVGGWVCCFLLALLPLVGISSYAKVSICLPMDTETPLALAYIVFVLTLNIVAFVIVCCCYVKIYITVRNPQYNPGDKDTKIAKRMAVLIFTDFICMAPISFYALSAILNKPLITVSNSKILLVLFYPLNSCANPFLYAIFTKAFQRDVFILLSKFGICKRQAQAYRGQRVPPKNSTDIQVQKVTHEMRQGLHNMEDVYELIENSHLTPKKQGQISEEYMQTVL
Nuclear receptor subfamily 1 group I member 3 (Homo sapiens), sequence (Q14994 whole entry, looked up): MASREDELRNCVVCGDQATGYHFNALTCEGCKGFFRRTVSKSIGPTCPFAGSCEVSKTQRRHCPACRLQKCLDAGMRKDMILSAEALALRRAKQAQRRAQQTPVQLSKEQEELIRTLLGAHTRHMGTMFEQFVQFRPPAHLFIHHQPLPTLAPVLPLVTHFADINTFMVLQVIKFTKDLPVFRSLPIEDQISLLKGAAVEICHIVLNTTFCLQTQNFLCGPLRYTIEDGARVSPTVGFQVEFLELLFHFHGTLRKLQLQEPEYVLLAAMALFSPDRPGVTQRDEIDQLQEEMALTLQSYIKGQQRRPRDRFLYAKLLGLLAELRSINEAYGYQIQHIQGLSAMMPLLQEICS
Luciferin 4-monooxygenase (Photinus pyralis), sequence (P08659 whole entry, looked up): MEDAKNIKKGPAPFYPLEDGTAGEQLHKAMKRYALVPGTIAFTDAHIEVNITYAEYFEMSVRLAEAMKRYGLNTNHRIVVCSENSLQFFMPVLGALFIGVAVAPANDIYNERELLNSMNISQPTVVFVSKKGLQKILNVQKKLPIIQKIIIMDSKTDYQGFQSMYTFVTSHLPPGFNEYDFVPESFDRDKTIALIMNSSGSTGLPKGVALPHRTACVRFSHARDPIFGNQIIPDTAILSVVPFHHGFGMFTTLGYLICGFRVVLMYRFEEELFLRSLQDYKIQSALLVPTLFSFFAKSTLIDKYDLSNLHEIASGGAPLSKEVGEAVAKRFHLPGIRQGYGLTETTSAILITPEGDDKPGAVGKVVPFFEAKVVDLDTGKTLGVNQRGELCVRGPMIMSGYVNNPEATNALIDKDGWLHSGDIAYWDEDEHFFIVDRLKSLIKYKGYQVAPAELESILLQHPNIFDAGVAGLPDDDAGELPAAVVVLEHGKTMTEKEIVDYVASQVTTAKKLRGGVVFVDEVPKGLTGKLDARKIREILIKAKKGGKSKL

O=C(O)Cc1sc(-c2ccccc2)nc1-c1ccc(Cl)cc1
inactive: [1] | [2] | [3] | [4] | [5] | [6] | [7] | [8]

O=C(Cl)c1ccc([N+](=O)[O-])cc1
inactive: [1] | [2] | [3] | [4] | [5] | [6] | [9] | [10] | [8]

CCCCC(CC)COCCCN (stereo not given)
inactive: [1] | [2] | [3] | [4] | [5] | [6] | [9] | [10] | [11] | [8]

NCCCOCCOCCOCCCN
inactive: [1] | [2] | [3] | [4] | [5] | [6] | [9] | [12] | [13] | [10] | [8]

CN(C(=O)CCCOc1ccc2[nH]c(=O)ccc2c1)C1CCCCC1
inactive: [14] | [3] | [15] | [16] | [17] | [18] | [19] | [4] | [5] | [9] | [12] | [10] | [7] | [11]
active: [8] 0.335 µM

O=C(NN1CCCC1)NS(=O)(=O)c1ccc(Cl)cc1
inactive: [1] | [2] | [3] | [4] | [5] | [6] | [9] | [13] | [10] | [7] | [11] | [8]

COc1ccc([C@@H]2Sc3ccccc3N(CCN(C)C)C(=O)[C@@H]2OC(C)=O)cc1
inactive: [1] | [2] | [3] | [15] | [16] | [18] | [5] | [6] | [9] | [10] | [8]

CCOC(=O)C1=NN(c2ccccc2)C(=O)C1
inactive: [1] | [2] | [3] | [4] | [5] | [6] | [9] | [10] | [8]

CCCCOC(O)CC (stereo not given)
inactive: [1] | [2] | [3] | [4] | [5] | [6] | [9] | [10] | [8]

CCN(CC)CCOC(=O)C1(c2ccccc2)CCCC1
inactive: [1] | [2] | [3] | [4] | [5] | [6] | [12] | [13] | [7] | [8]

CC(=O)c1c(C)c([N+](=O)[O-])c(C(C)(C)C)c([N+](=O)[O-])c1C
active: [8] 6.11 µM
inactive: [1] | [2] | [3] | [4] | [5] | [6] | [12] | [10]

COc1ccc(OC)c(OC)c1
inactive: [14] | [5] | [6] | [9] | [12] | [13] | [10] | [8]

CN(C)CC/C=C1\c2ccccc2COc2ccccc21
inactive: [1] | [3] | [15] | [18] | [4] | [6] | [13] | [10] | [8]
active: [2] 21.1 µM

CN(C)CC[C@@H](c1ccc(Br)cc1)c1ccccn1
inactive: [1] | [2] | [3] | [15] | [18] | [4] | [5] | [6] | [9] | [13] | [10]

CN(C)C/C=C(/c1ccc(Br)cc1)c1cccnc1
inactive: [1] | [3] | [15] | [18] | [4] | [5] | [6] | [9] | [8]

CC(C)(C)C(=O)OCOP(=O)(COCCn1cnc2c(N)ncnc21)OCOC(=O)C(C)(C)C
inactive: [1] | [5] | [10] | [8]
active: [2] 3.76 µM

C1=Cc2ccccc2C1
inactive: [2] | [3] | [5] | [6] | [9] | [12] | [10] | [7] | [11]

CCCCOC(=O)/C=C\C(=O)OCCCC
inactive: [1] | [3] | [4] | [5] | [6] | [9] | [12] | [13] | [10] | [7] | [11] | [8]

CCN(CC)CCOc1ccc2c(c1)C(=O)c1cc(OCCN(CC)CC)ccc1-2
active: [4] 11.9 µM | [9] 23.7 µM
inactive: [1] | [2] | [7]

CC[C@]12CCCN3CCc4c(n(c5ccccc45)C(=O)C1)[C@@H]32
active: [4] 9.44 µM
inactive: [1] | [3] | [5] | [10] | [7] | [8]

CC[C@H](C)[C@@H](C(=O)O)n1sc2ccccc2c1=O
inactive: [1] | [3] | [4] | [6] | [9] | [12] | [13] | [10] | [8]
active: [5] 17.8 µM

CC(=O)OC/C=C/c1ccccc1
inactive: [1] | [4] | [5] | [6] | [9] | [12] | [13] | [10] | [7] | [11] | [8]
